Screening results from PubChem BioAssay.
G9a inh – blocks human histone lysine methyltransferase G9a. 8.8% of 350,000 active. G9a H3K9 monomethylation, AlphaScreen, 2 h. AID 504332. Q96KQ7. Potency, µM (titrated, usually from 102 µM), for the others: top-dose activity, negative = inhibition, actives largely listed as inhibitors; further: potency means the concentration at half of the fitted maximal effect; on the % scale 0 is the no-effect control and ±100 the full control effect; nearly all actives have a fitted effect of over 75% in size
Target sequence (Q96KQ7 913-1193 limits assumed): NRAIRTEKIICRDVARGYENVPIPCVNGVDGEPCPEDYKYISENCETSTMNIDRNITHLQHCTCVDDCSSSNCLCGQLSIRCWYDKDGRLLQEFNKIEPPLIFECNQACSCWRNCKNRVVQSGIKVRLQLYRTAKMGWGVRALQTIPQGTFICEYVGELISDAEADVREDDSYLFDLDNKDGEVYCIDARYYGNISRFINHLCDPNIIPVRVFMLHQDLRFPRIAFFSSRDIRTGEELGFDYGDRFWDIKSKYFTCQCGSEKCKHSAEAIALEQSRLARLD
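Enzyme 20 nM + cpd, 15 min RT; add b-H3K9 pep 500 nM / SAM 20 uM; 2 h RT; anti-H3K9me1 Ab 0.5 ug/mL + SA donor / anti-rabbit acceptor beads 20 ug/mL each, 10 min; AlphaScreen read.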
Six1-Eya2 blk – Six1/Eya2 interaction inhibition. Q15475+O00167. AlphaScreen GST-Six1/His-Eya2 binding, biochemical; active compounds read low. activity change, % (test concentration not listed). 0.56% of 360,000 active. AID 651725; in the data active means activity change below about -65%; inconclusive means mostly about -30% to -63%; further: on the % scale 0 is the no-effect control and ±100 the full control effect
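Six1/Eya2 binding was read as AlphaScreen signal after compounds were pinned into GST-Six1 plus His-tagged Eya2 (5X stock 250/500 nM) in pH 8.0 Tris/NaCl/TCEP buffer, beads added, then incubated 1 h, 37 C, dark.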
HP1b binding inh – blocks HP1-beta chromodomain binding to methylated histone tails; P83916; AlphaScreen HP1-beta / biotin-H3K9me3 peptide binding; Potency, µM (doses to about 114 µM), for the others: at the top dose activity change, negative = inhibition, usual class: inhibitors; 0.56% of 390,000 active; AID 540317; further: potency means the concentration at half of the fitted maximal effect; nearly all actives have a fitted effect of over 70% in size
Target sequence (P83916 whole entry, looked up): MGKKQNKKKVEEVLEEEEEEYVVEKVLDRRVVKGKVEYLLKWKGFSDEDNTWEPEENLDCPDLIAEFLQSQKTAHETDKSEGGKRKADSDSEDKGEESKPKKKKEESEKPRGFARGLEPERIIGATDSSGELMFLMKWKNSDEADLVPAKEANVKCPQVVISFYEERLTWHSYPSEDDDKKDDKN
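AlphaScreen: HP1-beta (50 nM) preformed 30 min with biotin-H3(1-18)K9me3 peptide (50 nM) in PBS pH 7.4, 0.01% Tween-20. Compound added for 30 min at RT, then streptavidin donor/nickel chelate acceptor beads (10 ug/mL) for 30 min.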
JMJD2A Tudor inh – inhibitors of human JMJD2A Tudor domain; Potency, µM (doses to about 114 µM), for the others: top-dose activity change, negative = inhibition, actives largely listed as inhibitors; AlphaScreen JMJD2A-Tudor / H3K4me3 peptide binding; AID 504339; O75164; 4.4% of 390,000 active; further: potency means the concentration at half of the fitted maximal effect; on the % scale 0 is the no-effect control and ±100 the full control effect; nearly all actives have a fitted effect of over 50% in size
CtBP-E1A blk – inhibitors of CtBP/E1A interaction; AID 651724; activity change, % (concentration not given with the values); 0.49% of 340,000 active; AlphaScreen GST-E1A/His-CtBP binding, 1536-well; active compounds read low; in the data active means activity change below about -65%; inconclusive means mostly about -30% to -63%; further: on the % scale 0 is the no-effect control and ±100 the full control effect
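In 5 uL wells, 23 nL compound meets equimolar GST-E1A and His-CtBP (5X stock 125 nM each) for 2 h, 37 °C. Beads (5X, 50 ug/mL) then 1 h, 37 °C, dark.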
BAZ2B block – blocks human BAZ2B. Potency, µM (titrated, usually from 114 µM), for inactives: at the top dose activity change, negative = inhibition, actives largely listed as inhibitors. AID 504333. Q9UIF8. AlphaScreen BAZ2B-H3K14Ac peptide displacement. 4.4% of 360,000 active; further: potency means the concentration at half of the fitted maximal effect; on the % scale 0 is the no-effect control and ±100 the full control effect; nearly all actives have a fitted effect of over 60% in size
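Protein-peptide AlphaScreen: BAZ2B 50 nM, b-H3K14Ac 50 nM, 1x PBS pH 7.4 + 0.01% Tween-20. Preincubation 30 min RT; cpd 30 min RT (top 110 uM); beads 20 min RT, light-protected.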
Active calls of the source: *; [ ] = dose if it differs, or a comment. Only some compounds are listed: those with a hit (about 10% of all), similar ones and a draw of the others. Unless noted, the call rests on the fitted dose curve; in most records, active means well fitted inhibition curve with a large enough effect; inconclusive means small, poorly fitted or top-dose-only effect; inactive means no such curve, though single readings can be large or run the other way.

How did O=C(/C=C/c1ccncc1)c1ccc2c(c1)OCCO2 do in these assays?
G9a inh: 50.1µM*; Six1-Eya2 blk: 9.2; HP1b binding inh: 28.9%; JMJD2A Tudor inh: -20.3%; CtBP-E1A blk: -1.5; BAZ2B block: -37.4%

What do the screens show for `CCCN(CCC)S(=O)(=O)c1ccc(C(=O)Nc2nnc(COC)o2)cc1`?
G9a inh: 26.0%; Six1-Eya2 blk: -2.4; HP1b binding inh: 49.4%; JMJD2A Tudor inh: 3.4%; BAZ2B block: inconclusive

What do the screens show for `CCc1ccccc1NNC(=O)CCc1ccccc1`?
G9a inh: 28.2µM*; Six1-Eya2 blk: 5.2; HP1b binding inh: 18.5%; JMJD2A Tudor inh: -7.4%; CtBP-E1A blk: 3.8; BAZ2B block: -3.3%

Results for CCOc1c(CNc2nnnn2C)cccc1OC ?
G9a inh: 10.0%; Six1-Eya2 blk: 14.0; HP1b binding inh: 60.1%; JMJD2A Tudor inh: -12.0%; CtBP-E1A blk: 4.5; BAZ2B block: -14.0%

Results for COc1cccc(C(=O)Nc2ccccc2C(=O)OCc2cc(=O)n3nc(C4CC4)sc3n2)c1 ?
G9a inh: 8.2%[59 µM]; HP1b binding inh: 2.6%; JMJD2A Tudor inh: -12.9%; BAZ2B block: -16.9%

How did Cc1ccccc1-n1nnnc1SCC(=O)NNC(=O)c1ccc(NC(=O)CC#N)cc1 do in these assays?
G9a inh: 10.6%[12.7 µM]; Six1-Eya2 blk: -2.4; HP1b binding inh: 40.5%; JMJD2A Tudor inh: -10.4%; CtBP-E1A blk: -8.0; BAZ2B block: 3.5%

How did Cc1cccc(-c2nc(CSc3nncn4c3cc3sccc34)c(C)o2)c1 do in these assays?
G9a inh: -7.1%[59 µM]; HP1b binding inh: 46.0%; JMJD2A Tudor inh: -9.5%; BAZ2B block: -9.0%

How did COc1ccc(CCN2CC(C(=O)N3CCC(O)(c4ccccc4)CC3)CCC2=O)cc1 (stereo unspecified) do in these assays?
Six1-Eya2 blk: 2.5; HP1b binding inh: 37.2%; JMJD2A Tudor inh: 6.2%; CtBP-E1A blk: 5.3; BAZ2B block: -6.7%

Results for O=C(O)CNS(=O)(=O)c1ccc2c3c(cccc13)C(=O)N2 ?
Six1-Eya2 blk: -21.4; HP1b binding inh: 4.3%; JMJD2A Tudor inh: 28.2µM*; CtBP-E1A blk: -5.8; BAZ2B block: 42.5%

How did Cc1cc(C)cc(OCC(=O)Nc2nc(-c3ccccn3)cs2)c1 do in these assays?
G9a inh: 22.4µM*; Six1-Eya2 blk: -17.9; HP1b binding inh: -36.3%; JMJD2A Tudor inh: -22.6%; CtBP-E1A blk: -24.5; BAZ2B block: -6.4%

How did O=C(C1CCCN1C(=O)c1cccs1)N1CCN(S(=O)(=O)c2ccc(F)cc2)CC1 (stereo unspecified) do in these assays?
G9a inh: -8.4%[12.7 µM]; Six1-Eya2 blk: 7.2; HP1b binding inh: 16.5%; JMJD2A Tudor inh: -15.4%; CtBP-E1A blk: 8.2; BAZ2B block: -6.1%

What do the screens show for `O=C1NC(c2ccccc2Cl)=N/C1=C/c1ccco1`?
Six1-Eya2 blk: -7.7; HP1b binding inh: 2.9%; JMJD2A Tudor inh: -25.2%; CtBP-E1A blk: -4.6; BAZ2B block: inconclusive

What do the screens show for `CC1CC(C)(C)N2C(=O)C3(Nc4ccccc4S3)c3cccc1c32` (stereo unspecified)?
G9a inh: 44.7µM*; Six1-Eya2 blk: -17.9; HP1b binding inh: -1.5%; JMJD2A Tudor inh: 50.1µM*; CtBP-E1A blk: -22.2; BAZ2B block: 50.1µM*

Results for O=C(CNC(=O)C(c1ccccc1)c1ccccc1)OCC(=O)c1cccc2ccccc12 ?
HP1b binding inh: 13.2%[57 µM]; JMJD2A Tudor inh: -14.6%[57.1 µM]

Results for C[C@H](CO)N1C[C@H](C)[C@@H](CN(C)Cc2ccc3cccnc3c2)OCc2cnnn2CCCC1=O ?
Six1-Eya2 blk: 9.0; CtBP-E1A blk: -19.4

What do the screens show for `Cc1ccccc1/C=N\NC(=O)c1ccc(Cn2cccn2)o1`?
G9a inh: 2.3%[59 µM]; Six1-Eya2 blk: -17.1; HP1b binding inh: -0.5%; JMJD2A Tudor inh: 56.2µM*; CtBP-E1A blk: -0.4; BAZ2B block: 1.0%

What do the screens show for `CC(=O)c1ccc(S(=O)(=O)Nc2ccc(-c3ccc4nnc(C)n4n3)cc2)cc1`?
G9a inh: -35.1%; Six1-Eya2 blk: -6.7; HP1b binding inh: 14.7%; JMJD2A Tudor inh: -35.2%; BAZ2B block: 70.8µM*

How did CC1CCCN(C(=O)COc2ccc3c(c2)OCO3)C1 (stereo unspecified) do in these assays?
Six1-Eya2 blk: 3.5; HP1b binding inh: 19.9%; JMJD2A Tudor inh: -18.9%; CtBP-E1A blk: -7.3; BAZ2B block: -9.2%

How did NC(=O)c1c(NC(=S)Nc2ccccc2)sc2c1CCCC2 do in these assays?
G9a inh: 6.31µM*; Six1-Eya2 blk: -7.4; HP1b binding inh: -24.8%; JMJD2A Tudor inh: inconclusive; CtBP-E1A blk: 0.0; BAZ2B block: -31.4%

What do the screens show for `O=[N+]([O-])c1ccc(OCCN2CCNCC2)cc1`?
Six1-Eya2 blk: -2.4; HP1b binding inh: inconclusive; JMJD2A Tudor inh: 25.1µM*; BAZ2B block: 50.1µM*

What do the screens show for `O=C(O)CC/C(=N\NC(=O)c1ccncc1)c1ccccc1`?
Six1-Eya2 blk: 10.8; HP1b binding inh: 11.8%; JMJD2A Tudor inh: 25.1µM*; CtBP-E1A blk: 4.8; BAZ2B block: -6.5%

How did CN(C)C(=O)/N=N/C(=O)N(C)C do in these assays?
G9a inh: 2.67µM*

How did COc1ccc(NC2=CC(=O)N(C)C2=O)cc1 do in these assays?
G9a inh: -23.3%[59 µM]; Six1-Eya2 blk: 8.4; HP1b binding inh: 32.1%; JMJD2A Tudor inh: -15.3%; CtBP-E1A blk: -2.9; BAZ2B block: -13.5%

Results for Cn1c(CSCc2ccccc2)n[nH]c1=S ?
G9a inh: 7.94µM*; Six1-Eya2 blk: 3.4; HP1b binding inh: 11.9%; JMJD2A Tudor inh: 7.94µM*; CtBP-E1A blk: 5.9; BAZ2B block: -7.7%

How did CCOC(=O)Cn1nc(C)c(NC(=O)c2ccc(Cl)c([N+](=O)[O-])c2)c1C do in these assays?
G9a inh: 4.9%; Six1-Eya2 blk: -4.3; HP1b binding inh: 30.7%; JMJD2A Tudor inh: -16.2%; CtBP-E1A blk: -11.3; BAZ2B block: -3.0%

How did Cc1cc(C(=O)OCC(=O)N2c3ccccc3CC2C)c(C)o1 (stereo unspecified) do in these assays?
G9a inh: 11.2µM*; Six1-Eya2 blk: -9.3; HP1b binding inh: -2.4%; JMJD2A Tudor inh: -19.5%; CtBP-E1A blk: 0.3; BAZ2B block: -30.9%
